Target: FZD1
Test: pooled miR-30 sensor sort-seq; sequence = guide strand
Conditions: shRNA
Note: reference of the scale not given here.

Sequence | sensor-assay potency score (higher = more potent)
TACAGCACGCTGAAGACGCCAA | -0.38
TAGAACTTCCTCCAGGAGTTGA | -0.794
TTGAGGGTCTTGCCGGACCAGA | -1.52
TTGCTGTTGGTGAGCCTCGTGT | -1.11

Target: FZD4
Test: as above
Conditions: shRNA

Sequence | sensor-assay potency score (higher = more potent)
AACTTGTCTGTCTTTGTCCCAT | 0.289
TTTGCTATCTGAAAGACCCAGT | 0.327
TACAGTACTGAGAACACCCCAA | 0.428
TTTTAGTAGAATTTCCTCCAAA | -0.591
TTGGTTTCCAACATAGCACAAG | -0.766
TAACAGGCAATCACACACGTTG | -0.53
TTGACTGAAAGACACATGCCGC | -0.778
TATCAGTGAACTCCTTGGCTGA | -0.901
TATTATAGCACATACTGAGAAA | -1.2
TCAGTCTTTCTAACTTGTCTGT | -0.388
TCTTTCTAACTTGTCTGTCTTT | -0.962

Target: FZD5
Test: as above
Conditions: shRNA

Sequence | sensor-assay potency score (higher = more potent)
TTGATGACGCTGCGGATGCGGA | -1.12
TAGCAGGCCACCACAATGCTGG | -0.787
TACTTGAGCATGAGCACCCAGT | -0.921
TAGAGCATAGGAAGAAGCGCAG | -0.267
TAGAGCAGCGTGAAGATGCCGA | 0.0125
TCTCGCGGTAGTGCTGCTCGTA | -1.3
AGGAGCAGCAGCAACAGCGAGG | -2.13
TTCCATGTCGATGAGGAAGGTG | -0.703
TCCATGTCGATGAGGAAGGTGG | -1.25
TCCAGCTTGTCCGTCTTGGTGC | -1.11
TAGGAAGAAGCGCAGGTCCGGC | -0.902
TTCTCCAGCTTGTCCGTCTTGG | -0.54

Target: FZD8
Test: as above
Conditions: shRNA

Sequence | sensor-assay potency score (higher = more potent)
TATCATGCTAATAGCAATCAAC | -0.951
TTGATGACCGAGCGGATGCGGA | -1.04
TAAGACACGGAGCTCGCCGTGC | -0.78
TTCTTGTAGTCCTCTAGGCAGA | -1.02
TTTACTTAAGGCATTTGCCTGG | 0.501
TACTTGAGCATGAAGACGGCGT | 0.273
TTGTAGTCCATGCACAGCGTGT | -1.01
TGTTGCTTGATGACCGAGCGGA | -0.353
TTATATCTGTTCTTACAGGGGT | -0.138
TGTAGGTGTAGTTGTAGCCGAT | -0.983
TATATCTGTTCTTACAGGGGTA | -0.151
ATAATTAAGACATTTCTTGTTT | 0.00747

Source: the OligoGym collection
